# From the supplement of paper PMC3545927
# This is one part of the list. The hit rate among all sequences tested is not known here.
# Biological target: furin, P09958
# Assay: furin cleavage Z-score vs untreated control; higher = more cleavage, active = 3.5 or more, inactive = 1 or less, 8 variable residues between constant flanks
# Procedure, shortened: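 Read counts from sequencing released DNA gave abundance for each bead-bound 8-mer peptide–cDNA fusion cut by purified furin over 7.5, 15 or 30 min. The cleavage Z-score compares log counts with furin-free reactions after lowess adjustment and median absolute deviation scaling.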
# 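Further: purified furin at 1:10 enzyme:substrate in 50 mM HEPES pH 7.5.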
# Sequence of furin, P09958 (P09958 whole entry): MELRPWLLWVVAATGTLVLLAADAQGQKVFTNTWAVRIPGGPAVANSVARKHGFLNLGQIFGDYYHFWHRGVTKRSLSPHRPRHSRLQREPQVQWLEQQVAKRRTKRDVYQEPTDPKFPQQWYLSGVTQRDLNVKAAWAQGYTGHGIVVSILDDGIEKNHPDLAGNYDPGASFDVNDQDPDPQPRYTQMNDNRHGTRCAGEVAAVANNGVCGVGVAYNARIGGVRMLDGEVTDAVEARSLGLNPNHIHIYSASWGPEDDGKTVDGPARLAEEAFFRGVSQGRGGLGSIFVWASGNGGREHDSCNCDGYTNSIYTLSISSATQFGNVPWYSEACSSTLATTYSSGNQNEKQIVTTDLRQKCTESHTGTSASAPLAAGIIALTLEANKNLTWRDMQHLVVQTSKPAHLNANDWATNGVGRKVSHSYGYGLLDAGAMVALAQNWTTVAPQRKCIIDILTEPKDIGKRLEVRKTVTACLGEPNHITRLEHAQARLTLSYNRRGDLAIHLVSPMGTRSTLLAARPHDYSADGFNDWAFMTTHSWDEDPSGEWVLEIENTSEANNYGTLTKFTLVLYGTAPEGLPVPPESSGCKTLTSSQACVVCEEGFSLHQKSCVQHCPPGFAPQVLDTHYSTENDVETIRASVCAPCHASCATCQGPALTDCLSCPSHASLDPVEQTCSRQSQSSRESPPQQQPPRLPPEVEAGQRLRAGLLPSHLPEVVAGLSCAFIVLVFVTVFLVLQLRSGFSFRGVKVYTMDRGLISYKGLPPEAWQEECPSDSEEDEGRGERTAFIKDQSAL
Sequence,furin cleavage Z-score (7.5 min),furin cleavage Z-score (15 min),furin cleavage Z-score (30 min)
CAEEMEECSQAGNASASA [HC1792],0.0451 (inactive),-0.543 (inactive),-0.411 (inactive)
CASTKVPAAYAGNASASA [HC779],-0.328 (inactive),-0.544 (inactive),0.327 (inactive)
CAPGALVVGVAGNASASA [HC1105],-0.0947 (inactive),0.679 (inactive),-0.0726 (inactive)
CARKYRSHHDAGNASASA [FS-2428],1.45,4.06 (active),3.48
CADSTVTESDAGNASASA [HC1483],-0.354 (inactive),0.495 (inactive),0.157 (inactive)
CARKYRSNKGAGNASASA [FS-2703],0.0213 (inactive),0.138 (inactive),1.58
CARKYREVFCAGNASASA [FS-2041],0.9 (inactive),2.75,2.7
CARKYRFHGGAGNASASA [FS-1734],0.847 (inactive),-1.27 (inactive),-0.103 (inactive)
CARKARFIHDAGNASASA [FS-2421],2.71,4.77 (active),7.1 (active)
CARKARFGSEAGNASASA [FS-2958],0.624 (inactive),0.0236 (inactive),1.04
CARKAREVCDAGNASASA [FS-1900],5.27 (active),5.4 (active),4.27 (active)
CASTPCSADLAGNASASA [HC2551],1.45,0.00667 (inactive),2.02
CANYTFALWRAGNASASA [HC1199],-0.0905 (inactive),-0.132 (inactive),1.34
CAAGVDAETHAGNASASA [HC350],-0.719 (inactive),-1.77 (inactive),-1.18 (inactive)
CAEVKTSTWVAGNASASA [HC2194],0.637 (inactive),-0.239 (inactive),-1.95 (inactive)
CADIPRYKRMAGNASASA [FS-1189],6.09 (active),5.32 (active),5.91 (active)
CATLSRKKRAAGNASASA [FS-567],9.09 (active),8.88 (active),6.75 (active)
CAVKARIKRMAGNASASA [FS-310],8.88 (active),10.6 (active),7.99 (active)
CAKDSRLSRDAGNASASA [FS-1017],-0.904 (inactive),0.551 (inactive),0.282 (inactive)
CAVKAAASKVAGNASASA [HC1406],-0.468 (inactive),1.05,-0.785 (inactive)
CAMKARPEKSAGNASASA [FS-1139],0.00638 (inactive),-0.792 (inactive),-2.08 (inactive)
CATLSRKSRDAGNASASA [FS-1173],10.1 (active),11.3 (active),6.95 (active)
CANNSREKKAAGNASASA [FS-1378],-0.625 (inactive),-0.493 (inactive),-0.698 (inactive)
CAKLEVVTSTAGNASASA [HC2274],0.95 (inactive),0.175 (inactive),-1.42 (inactive)
CATNRRKKRAAGNASASA [FS-1174],8.44 (active),7.81 (active),8.15 (active)
CAIISKKKRMAGNASASA [FS-908],0.592 (inactive),-0.299 (inactive),1.14
CATNRRPQDVAGNASASA [HC168],-1.65 (inactive),-1.52 (inactive),0.59 (inactive)
CAVISRKKRMAGNASASA [FS-888],8.47 (active),11.4 (active),8.35 (active)
CAGHITGHRMAGNASASA [HC316],0.56 (inactive),-0.81 (inactive),-0.0561 (inactive)
